# High-throughput results (PubChem BioAssay)
# Sampled rows, rich in hits. Any-hit rate of the full collection: about 2.3%.
# pAkt inh: Akt phosphorylation inhibition | activity change, % for hits at 50 µM | Neuro2A IGF-stimulated pAkt S473 HTRF, 20 min; active compounds read low | AID 651550 | 0.32% of 360,000 active; in the data active = activity change below about -80%; inconclusive = mostly about -51% to -80%; note: % is set by controls: 0 for no effect and ±100 for the full control effect
#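 Single-point screen (50 µM final compound) in Neuro2A cells stimulated 20 min with 6 nM IGF at 37 deg C. After lysis, Ser473-phosphorylated Akt read by HTRF (ex 330 nm, em 615/665 nm) as the 665/615 ratio.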
# FUS yeast rescue: rescues growth of FUS-expressing yeast; S. cerevisiae FUS-expressing, growth rescue, OD600, 24 h; Potency, µM (highest dose often 76.6 µM), usual class: activators; 0.24% of 390,000 active;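 note: potency is the fitted concentration of half-maximal effect; plate controls were DMSO vehicle for no effect and reference control for full effect; nearly all actives have a fitted effect of over 55% in size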
#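 Restored growth of FUS-toxic S. cerevisiae, read as 600 nm absorbance after 24 h at 30C in galactose medium (starting OD 0.005). Controls CP55940 and DMSO.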
# aSyn rescue: inhibitors of alpha-synuclein toxicity in yeast; 0.14% of 370,000 active; Potency, µM (titrated, usually from 46.1 µM), for inactives: at the top dose growth rescue (activation), actives largely listed as activators; Yeast expressing alpha-synuclein, growth rescue, BacTiter-Glo, 24 h; note: potency is the fitted concentration of half-maximal effect; % of control where 0% means no effect; nearly all actives have a fitted effect of over 65% in size
#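 Screening used galactose-induced yeast with toxic alpha-synuclein levels, exposed to compound for 24 hr at 30 deg C. Cell growth, read with BacTiter-Glo luminescence, gave the measured signal.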
# Abeta yeast res: compounds reversing amyloid beta toxicity in yeast; Potency, µM (titrated, usually from 46.1 µM), usual class: activators; yeast expressing A-beta42, growth rescue, OD600, 48 h; response scale: 0% DMSO, 100% iron-clioquinol control; 0.063% of 410,000 active; note: potency is the fitted concentration of half-maximal effect; nearly all actives have a fitted effect of over 55% in size
#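 Yeast A-beta toxicity model in growth medium with pinned compounds, 48 h at 30 C; growth read as absorbance at 600 nm. Normalized to FeCl3/clioquinol equimolar mix (positive) and DMSO (negative).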
# TDP-43 yeast inh: TDP-43 toxicity inhibition in yeast. AID 652104. 1.8% of 410,000 active. Potency, µM (series often up to 46.1 µM), inactives show at the top dose growth rescue (activation), usual class: activators. TDP-43 expressing yeast growth rescue, BacTiter-Glo, 24 h; note: potency is the fitted concentration of half-maximal effect; % of control where 0% means no effect; nearly all actives have a fitted effect of over 50% in size
#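 Cell-based yeast growth screen: TDP-43 expression induced in galactose, inoculum OD600=0.02 after raffinose pregrowth to mid-log. Read-out BacTiter-Glo luminescence at 24 hr, 30 deg C; inhibition of toxicity seen as signal increase.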
# Starred values were filed as active, the others as inactive; i = inactive; u = inconclusive; x = no result given; ! = a repeat was not active; [ ] = dose if it differs, or a comment. Unless noted, calls come from the whole dose curve; as a rule, active = well fitted curve in the direction sought with a large enough effect; inconclusive = small, poorly fitted or top-dose-only effect, or another doubt; inactive = no such curve, though single readings can be large; an effect the other way counts as inactive or inconclusive.
SMILES,pAkt inh,FUS yeast rescue,aSyn rescue,Abeta yeast res,TDP-43 yeast inh
CCOC(=O)c1ccc(NC(=O)CN2c3ccccc3S(=O)(=O)c3ccccc32)cc1,x,u,x,i,-1%
O=C(Cn1c(-c2cccs2)cc2ccccc21)N1CCN(c2ccccc2F)CC1,x,i,x,i,0%
O=C(Nc1c2c(nn1-c1ccc(Cl)cc1)CS(=O)(=O)C2)c1ccc(Br)cc1,x,i,-5%,i,21%
COc1cc(OC)cc(-c2sc3ccc(OC)cc3c2C#CCCO)c1,i,u,2%,i,0%
Cc1ccc(-c2nc(C)sc2CC(=O)OCC(=O)Nc2ccc(F)c(Cl)c2)cc1,i,i,-6%,u,25µM*
CCOC(=O)c1ccc(NC(=O)c2cccc3c2C(=O)N(CC2CCCO2)C3)cc1 (configuration not stated),i,u,3%,i,22µM*
Cc1ccc(Cl)cc1-n1ncc2c(NCCc3ccccc3)ncnc21,x,i,x,i,22µM*
CCc1cc2ccc(C)cc2nc1SCC(=O)N1CCN(C(=O)c2ccco2)CC1,i,x,4%,i,14µM*
COc1cccc(OCCCn2c(-c3ccc(Cl)cc3)nc3ccccc3c2=O)c1,x,i,x,i,6%
Cc1ccc(NC(=O)CSc2nc3ccccc3nc2Cc2ccccc2F)cc1F,x,i,x,i,u
c1ccc(Nc2nc(NCc3ccco3)nc3nccnc23)cc1,x,x,-2%,x,x
O=C(CSc1cccc[n+]1[O-])c1cc(Cl)ccc1Cl,i,i,12%,u,11µM*
CCc1nc2ccc(C(=O)N3CCN(c4ccccc4F)CC3)cc2nc1CC,i,u,1%,i,20µM*!
CN(C)S(=O)(=O)c1cccc(NC(=O)CSc2nc3ccccc3n2-c2ccccc2)c1,i,x,-1%,i,0%
CC(=O)c1ccc(NC(=O)c2ccc3nc(C)sc3c2)cc1,i,i,-8%,i,14%
Nc1cc(-c2ccc(Br)cc2)nn1Cc1ccccc1,i,i,-1%,u,20µM*
O=C(COC(=O)c1ccc2ncsc2c1)NCc1cccc(Cl)c1,i,i,8%,i,28µM*
CCCCNc1ncnc2c1cnn2-c1ccc(C)cc1C,i,i,-10%,i,13µM*
O=C(c1cc([N+](=O)[O-])ccc1Cl)N1CCN(c2ccccc2)CC1,i,i,5%,i,7.9µM*
COc1ccc(C2CC(c3ccc(Cl)cc3)=NN2C(C)=O)cc1 (configuration not stated),i,i,u,i,13µM*
N#C/C(=C(/O)CSc1nnc(Cc2cccs2)n1C1CCCCC1)c1nc2ccccc2[nH]1,i,50µM*,0%,i,9%
COc1ccccc1C1CCN(C(=O)c2ccc(C(C)(C)C)cc2)CC1,i,i,-38%,i,12%
c1ccc(CSc2nnc(-c3cccnc3)o2)cc1,i,i,0%,i,14µM*
COc1ccc(-c2csc(C(O)c3ccc(F)cc3)n2)cn1 (configuration not stated),i,i,2%,i,35µM*
COc1ccccc1Nc1nc(N)nc(CSC(=S)N2CC(C)CC(C)C2)n1 (configuration not stated),i,i,0%,i,25µM*
SMILES,pAkt inh,FUS yeast rescue,aSyn rescue,Abeta yeast res,TDP-43 yeast inh
Cc1ccccc1Nc1c(-c2ccccc2O)nc2sccn12,x,u,x,i,-3%
Clc1nc(Cl)nc(NCCC2=CCCCC2)n1,i,i,3%,i,10µM*
Cc1ccc(CNC(=O)C2CCN(C(=O)N3CC(C)Oc4ccc(Cl)cc43)CC2)cc1 (configuration not stated),x,i,x,u,0%
Cc1nn(-c2nc(-c3ccc(F)cc3)cc(C(F)(F)F)n2)c(C)c1Cl,x,i,x,i,u
CCCCCn1c(=O)[nH]c2cc(C(=O)N3CCN(c4cccc(C)c4)C(C)C3)ccc2c1=O (configuration not stated),x,i,x,i,23%
CCc1ccc(C(=O)c2cn(Cc3ccc(F)cc3)c3cc(OC)c(OC)cc3c2=O)cc1,x,35µM*,x,i,u
CC1(C)Cc2c(sc3c2c(=N)n(Cc2ccco2)c(=O)n3CC(=O)Nc2cccc(Cl)c2)CO1,-122%*,u,-4%,i,2%
CN(C(=O)Nc1ccc(Cl)cc1)c1c2c(nn1C)CCCC2,-87%*,i,2%,i,-3%
CCOc1ccccc1NC(C)C(=O)Nc1cc(C(F)(F)F)ccc1N1CCOCC1 (configuration not stated),i,x,13%,i,13µM*
Cc1ccc(N2C(=O)c3n[nH]c(C)c3C2c2ccc(C(C)C)cc2)cc1 (configuration not stated),x,i,x,i,u
N/C(=N\OC(=O)c1cccc2ccccc12)c1ccncc1,i,i,u,i,20µM*
CCc1ccccc1N(CC)C(=O)CCc1nc(-c2ccc(C)cc2)no1,-116%*,u,-9%,i,16%
Cc1ccc(C(=O)N2CCn3c4c(c5cc(C)ccc53)CCCC42)cc1 (configuration not stated),x,u,x,i,-2%
Cc1ccccc1-c1cc(C(=O)Nc2sc(C)c(C)c2C(N)=O)c2ccccc2n1,i,i,-18%,i,22µM*
Cc1cc(C)cc(OCc2cc(=O)n3c(-c4ccccc4)csc3n2)c1,x,i,x,i,19%
Cc1ccc(S(=O)(=O)NCc2ccccc2C)cc1,i,i,0%,i,8%
CCc1cnc2c(c1SC(C(C)=O)C(=O)N(C)C)c(=O)n(C)c(=O)n2C (configuration not stated),x,i,x,i,9%
C=CCNc1nc2c(c(=O)[nH]c(=O)n2C)n1CCCCC,-114%*,i,0%,i,4%
Cc1ccccc1NC(=O)C(C)SCc1ccccc1 (configuration not stated),i,i,9%,i,15%
CC(C)(C)C(=O)Nc1cc(-c2cccc(Br)c2)nn1-c1ccccc1,x,i,x,i,22µM*
CCCC1Cc2c(sc(N)c2C#N)CO1 (configuration not stated),i,i,5%,i,13µM*
COc1ccccc1N1CCN(c2cc(C)nc3nncn23)CC1,x,i,x,i,3%
CCn1cc(C(=O)NCc2ccco2)c(=O)c2cc(S(=O)(=O)N3CCCCCC3)ccc21,i,u,-14%,i,-9%
S=C(NCc1ccccc1)N1CCc2ccccc2C1,i,i,3%,i,11µM*
Cc1ccccc1-c1ccc(CN2C(C(C)C)C(=O)N(Cc3cn(CCC4OCCO4)nn3)CCS2(=O)=O)cc1 (configuration not stated),i,10µM*,u,i,u
CCN(CC)C(=O)CCCOc1ccc(Cl)cc1Cl,i,i,16%,i,13µM*
